Screens: PubChem, National Center for Advancing Translational Sciences (NCATS)
Most compounds without a hit are left out; they make up all but 21% or so of the library.
Pf growth 96h: P. falciparum growth inhibition at 96 hour, primary screen for plastid delayed-death inhibitors; Potency, µM (highest dose often 28.7 µM), without a hit: top-dose activity change, negative = inhibition, actives largely listed as inhibitors; actives 6.9% (n = 320,000); P. falciparum luciferase reporter growth, 96 h; also: potency is read from the fitted curve at half-maximal effect; % is scaled to controls: 0 for no effect and ±100 for the full control effect
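96 h incubation, 37 C, 5% CO2, of luciferase-reporter P. falciparum-infected RBCs (2% hematocrit, 0.05% parasitemia final) with test compounds; endpoint luminescence.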
Shiga inhibitor: blocks Shiga toxin action in Vero cells; Vero cells, Shiga toxin protein synthesis inhibition reporter; inhibition, % at 38.7 µM; actives 9.2% (n = 290,000); AID 2315; in the data active = inhibition mostly above about 28%, no sharp cut-off; inactive = mostly below about 43%; also: 0% is about no effect
CHX counter: counter-screen hit for Shiga toxin inhibitors, cycloheximide. cell reporter, cycloheximide protein synthesis inhibition counterscreen. max response, %. actives 12% (n = 300,000); in the data active = max response mostly above about 13%, no sharp cut-off; inactive = mostly below about 14%; also: read at 38.3 µM for the half of the compounds with a filed dose; 0% is about no effect
Pf growth 48h: inhibits P. falciparum growth in the first generation, 48 h | P. falciparum luciferase growth in erythrocytes, 48 h | Potency, µM (doses to about 28.7 µM), for inactives: top-dose activity change, negative = inhibition, actives largely listed as inhibitors | actives 5.9% (n = 310,000); also: potency is read from the fitted curve at half-maximal effect; % is scaled to controls: 0 for no effect and ±100 for the full control effect
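Erythrocytes infected with P. falciparum carrying an integrated firefly luciferase reporter (2% hematocrit, 0.1% parasitemia final) were exposed to compounds in RPMI 1640 with 0.5% Albumax at 37 C, 5% CO2. Growth inhibition was scored as reduced luminescence.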
FBPA Giardia inh: inhibitors of Giardia lamblia fructose-1,6-bisphosphate aldolase. A8B2U2. purified Giardia FBPA. Potency, µM (titrated, usually from 59.6 µM), for inactives: at the top dose activity, negative = inhibition, usual class: inhibitors. actives 0.71% (n = 290,000). AID 2451; also: potency is read from the fitted curve at half-maximal effect; % is scaled to controls: 0 for no effect and ±100 for the full control effect; nearly all actives have a fitted effect of over 55% in size
Target sequence (A8B2U2 whole entry, looked up): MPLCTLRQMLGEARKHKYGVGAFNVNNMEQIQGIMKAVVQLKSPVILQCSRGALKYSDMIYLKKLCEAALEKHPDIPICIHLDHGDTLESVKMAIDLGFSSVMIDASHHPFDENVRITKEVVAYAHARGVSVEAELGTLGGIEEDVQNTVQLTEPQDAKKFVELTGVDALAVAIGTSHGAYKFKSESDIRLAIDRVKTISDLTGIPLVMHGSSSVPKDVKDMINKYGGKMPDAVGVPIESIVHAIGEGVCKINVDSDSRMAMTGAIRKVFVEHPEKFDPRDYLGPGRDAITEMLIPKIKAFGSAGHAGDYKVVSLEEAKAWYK
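Giardia FBPA (40 nM reagent) was preincubated 10 min at RT with compound (up to 57.5 uM final), then substrate plus GAPDH/TPI/NAD/arsenate coupling system with diaphorase/resazurin was added; resorufin fluorescence (525/598 nm) was read after 20 min.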
NS1 inh: inhibitors of influenza NS1 protein function; Potency, µM (titrated, usually from 46.1 µM), inactives show top-dose activity, positive = more growth; actives 0.4% (n = 270,000); AID 2326; calls by dose curve; also: potency is read from the fitted curve at half-maximal effect; actives are rising curves; nearly all actives have a fitted effect of over 50% in size
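A cell-based growth assay was used: compounds that relieve NS1-induced slow growth of budding yeast raise OD600. Assay medium was yeast nitrogen base with ammonium sulphate and -URA supplement, pH 6.0, with 2% galactose.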
* marks the source's active call; other numbers are inactive results; ? = inconclusive; . = no result shown; [ ] = another dose, or the depositor's remark. Unless noted, calls follow the shape of the dose curve; as a rule, active = well fitted curve in the direction sought with a large enough effect; inconclusive = small, poorly fitted or top-dose-only effect, or another doubt; inactive = no such curve, though single readings can be large; an effect the other way counts as inactive or inconclusive.

SMILES | Pf growth 96h | Shiga inhibitor | CHX counter | Pf growth 48h | FBPA Giardia inh | NS1 inh
CCn1nc(C)c(/C=N\NC(=O)c2ccc3c(c2)OCO3)c1C | . | 83* | 39* | 17% | 2% | -8%
COc1cc(C2C(C#N)=C(N)Oc3n[nH]c(C)c32)ccc1OC(=O)c1ccccc1 (stereo unspecified) | 17µM* | -11 | -4 | 3% | -1% | 20%
COc1ccc(SCCN2CCN(C)CCC2=O)cc1 | 40% | 44 | 7 | 6% | 6% | ?
Cc1ccc(S(=O)(=O)N2CCC(C(=O)NNC(=O)c3ccncc3)CC2)cc1 | ? | 18 | -4 | 21% | 5% | 0%
CCOCc1nnc(NC(=O)c2ccc(OC)cc2)s1 | 52% | 48* | 22* | 106% | 0% | -14%
CCn1ncc(CN2CCN(Cc3cccc(OC)c3)C(CCO)C2)c1C (stereo unspecified) | 7.4µM* | 10 | -1 | 0% | 6% | 0%
CCCCN(C(=O)c1ccco1)c1nnc(-c2cc(OC)c(OC)c(OC)c2)s1 | . | -7 | -4 | 1.9µM* | 9% | -3%
O=C(NCCCc1ccccc1)c1ccc([N+](=O)[O-])cc1Cl | 173% | 29* | 29* | 128% | 4% | 5%
CC(C)Nc1nc(-c2ccncc2)nc(-c2ccc(Cl)cc2)c1C#N | ? | 5 | -2 | ? | 8% | -3%
COc1ccc(N2CCN(C(=O)COC(=O)CNC(=O)c3ccc(C)cc3)CC2)cc1 | 13% | . | . | 41% | . | .
CCOC(=O)CCNC(=O)N1CCCC(Cc2ccccc2)(C(=O)OCC)C1 (stereo unspecified) | -85% | -4 | -3 | -30% | 7% | 18%
COc1ccccc1Nc1nc(-c2ccc3c(c2)NC(=O)CO3)cs1 | 0% | 48 | 20* | 0% | -14% | 6%
COc1ccc(N2Cc3cccc(C(=O)O)c3C2=O)cc1 | 33% | 43 | 19 | . | -9% | -87%
CCCCNc1ncnc2c1cnn2Cc1ccc(Cl)cc1 | ? | -10 | 2 | -27% | 1% | -34%
COc1ccc(N2Cc3ccccc3C2=O)cc1 | 2.9µM* | . | 35* | -20% | -2% | -14%
CCOC(=O)Cn1c(=O)oc2cc(S(=O)(=O)NC(C)c3ccccc3)ccc21 (stereo unspecified) | 8.3µM* | -8 | -3 | . | 1% | 3%
CC1Cc2ccccc2N1C(=S)Nc1ccc(S(N)(=O)=O)cc1 (stereo unspecified) | -12% | 14 | -1 | 4% | -10% | -43%
O=c1nc(-c2ccccc2)c2cc(Br)ccc2[nH]1 | 26% | -23 | -2 | 3% | 7% | -10%
CN(C)c1ccnc(-n2cccc2/C=N/OCc2ccccc2)c1C#N | -25% | -4 | -2 | . | 2% | -49%
c1ccc(Cn2cc(CN3CCCO3)c(-c3ccc4c(c3)OCO4)n2)cc1 | ? | 13 | -3 | -10% | -4% | -4%
COc1ccccc1N=Nc1c(C)[nH][nH]c1=O | 4% | 35 | 11 | 36% | -10% | -6%
O=C(COC(=O)c1nc(Cl)c(Cl)c(Cl)c1Cl)NCc1ccccc1 | 28% | . | . | -2% | . | .
CSc1ccc(NC(=O)Nc2cccn(Cc3ccccc3)c2=O)cc1 | 2% | 64* | 29* | 14% | -3% | -7%
CCOC(=O)C(C(=O)c1ccccc1)[C@H](CCc1ccccc1)NC(=O)OC (stereo partly specified) | . | . | . | . | 3% | .
CC(C)(Oc1ccc([C@@H]2CC2(Cl)Cl)cc1)C(=O)O | . | . | . | . | 12%[21.7 µM] | .
CCOC(=O)c1c(-c2ccccc2)csc1NC(=O)CSc1nc(N)cc(N)n1 | 3.3µM* | -4 | -1 | 3% | -1% | ?
CN1CCN(c2ncc3nc(-c4ccc(F)cc4)c(=O)n(Cc4cccs4)c3n2)CC1 | . | . | . | . | -1% | .
CCOc1ccc2nc(N3CCOCC3)nc(C)c2c1 | 9% | 99* | 53* | 171% | -9% | -11%
